For 41 sequences, binding signal results are on record in article PMC11006913.

Common to all, as to test: PBM; 200 nM protein, PBS
Holding throughout (settings): dsDNA, one strand shown

Test [1] concerns the target HOXB4 (Homo sapiens, UniProt P17483 148-234).
Test [2] has as its target HOXB4 (Homo sapiens, UniProt P17483 148-234, V174I).
In test [3] the target is MSX2 (Homo sapiens, UniProt P35548 130-214, R199I).
For test [4], the target named is MSX2 (Homo sapiens, UniProt P35548 130-214).
Test [5] concerns the target MSX2 (Homo sapiens, UniProt P35548 130-214, F161Y).

Sequence of HOXB4 (Homo sapiens, UniProt P17483 148-234) (P17483 148-234): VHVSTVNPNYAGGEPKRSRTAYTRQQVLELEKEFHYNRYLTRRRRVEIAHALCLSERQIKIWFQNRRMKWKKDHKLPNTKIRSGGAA
Sequence of HOXB4 (Homo sapiens, UniProt P17483 148-234, V174I) (P17483 148-234 V174I): as the sequence (P17483 148-234) above, with V27I counted along it
Sequence of MSX2 (Homo sapiens, UniProt P35548 130-214, F161Y) (P35548 130-214 F161Y): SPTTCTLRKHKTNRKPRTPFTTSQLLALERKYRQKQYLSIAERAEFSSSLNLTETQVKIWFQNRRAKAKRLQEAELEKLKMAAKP
Sequence of MSX2 (Homo sapiens, UniProt P35548 130-214, R199I) (P35548 130-214 R199I): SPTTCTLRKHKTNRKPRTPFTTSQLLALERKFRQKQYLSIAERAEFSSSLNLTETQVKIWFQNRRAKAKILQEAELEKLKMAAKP
Sequence of MSX2 (Homo sapiens, UniProt P35548 130-214) (P35548 130-214): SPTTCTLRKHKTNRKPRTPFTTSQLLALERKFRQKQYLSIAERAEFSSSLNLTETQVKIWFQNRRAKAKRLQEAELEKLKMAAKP

Regarding GAATAATC, the binding signal with HOXB4 [1] was 11.1 upbm affinity estimate (log intensity, higher = more binding, comparable within an allelic series); with HOXB4 [2], 11.3 upbm affinity estimate (log intensity, higher = more binding, comparable within an allelic series).
Turning to CGCCGACG, the binding signal in the test with HOXB4 [1] is 7.65 upbm affinity estimate (log intensity, higher = more binding, comparable within an allelic series); with HOXB4 [2], 7.86 upbm affinity estimate (log intensity, higher = more binding, comparable within an allelic series).
For AAAATTAC, the binding signal is 11.3 upbm affinity estimate (log intensity, higher = more binding, comparable within an allelic series) in the test with HOXB4 [1] and 11.7 upbm affinity estimate (log intensity, higher = more binding, comparable within an allelic series) with HOXB4 [2].
With CACGAGCC, the binding signal with HOXB4 [1] was 7.81 upbm affinity estimate (log intensity, higher = more binding, comparable within an allelic series); in the test with HOXB4 [2], 7.69 upbm affinity estimate (log intensity, higher = more binding, comparable within an allelic series).
For the sequence CTGGCGAC, the binding signal with HOXB4 [1] was 7.56 upbm affinity estimate (log intensity, higher = more binding, comparable within an allelic series); with HOXB4 [2], 7.45 upbm affinity estimate (log intensity, higher = more binding, comparable within an allelic series).
In the case of GAACATAA, the binding signal is 10.5 upbm affinity estimate (log intensity, higher = more binding, comparable within an allelic series) in the test with HOXB4 [1] and 10.7 upbm affinity estimate (log intensity, higher = more binding, comparable within an allelic series) in the test with HOXB4 [2].
TCATTGGA: the binding signal with HOXB4 [1] is 10.1 upbm affinity estimate (log intensity, higher = more binding, comparable within an allelic series); in the test with HOXB4 [2], 9.83 upbm affinity estimate (log intensity, higher = more binding, comparable within an allelic series).
With ACGCAATA, the binding signal with HOXB4 [1] is 9.72 upbm affinity estimate (log intensity, higher = more binding, comparable within an allelic series); with HOXB4 [2], 9.78 upbm affinity estimate (log intensity, higher = more binding, comparable within an allelic series).
For the sequence AGACCTAG, the binding signal was 7.5 upbm affinity estimate (log intensity, higher = more binding, comparable within an allelic series) with HOXB4 [1] and 7.5 upbm affinity estimate (log intensity, higher = more binding, comparable within an allelic series) with HOXB4 [2].
Turning to CCGGGTTC, the binding signal with HOXB4 [1] was 7.62 upbm affinity estimate (log intensity, higher = more binding, comparable within an allelic series); with HOXB4 [2], 7.65 upbm affinity estimate (log intensity, higher = more binding, comparable within an allelic series).
AATACAAG: the binding signal was 9.55 upbm affinity estimate (log intensity, higher = more binding, comparable within an allelic series) with HOXB4 [1] and 9.49 upbm affinity estimate (log intensity, higher = more binding, comparable within an allelic series) with HOXB4 [2].
Take CCTGGAAG: the binding signal with HOXB4 [1] was 7.71 upbm affinity estimate (log intensity, higher = more binding, comparable within an allelic series); in the test with HOXB4 [2] it was 7.54 upbm affinity estimate (log intensity, higher = more binding, comparable within an allelic series).
As for AGCCGCGG, the binding signal with HOXB4 [1] was 7.58 upbm affinity estimate (log intensity, higher = more binding, comparable within an allelic series); with HOXB4 [2], 7.46 upbm affinity estimate (log intensity, higher = more binding, comparable within an allelic series).
Consider CCGGTGAG, for which the binding signal is 7.55 upbm affinity estimate (log intensity, higher = more binding, comparable within an allelic series) with HOXB4 [1] and 7.62 upbm affinity estimate (log intensity, higher = more binding, comparable within an allelic series) in the test with HOXB4 [2].
With CAGGACGC, the binding signal in the test with HOXB4 [1] is 7.75 upbm affinity estimate (log intensity, higher = more binding, comparable within an allelic series); in the test with HOXB4 [2], 7.46 upbm affinity estimate (log intensity, higher = more binding, comparable within an allelic series).
Turning to ACGTGGCG, the binding signal is 7.5 upbm affinity estimate (log intensity, higher = more binding, comparable within an allelic series) with HOXB4 [1] and 7.6 upbm affinity estimate (log intensity, higher = more binding, comparable within an allelic series) with HOXB4 [2].
On to AACCCCCC, for which the binding signal in the test with HOXB4 [1] was 7.54 upbm affinity estimate (log intensity, higher = more binding, comparable within an allelic series); with HOXB4 [2], 7.42 upbm affinity estimate (log intensity, higher = more binding, comparable within an allelic series).
For CGCCGTGC, the binding signal with HOXB4 [1] is 7.83 upbm affinity estimate (log intensity, higher = more binding, comparable within an allelic series); with HOXB4 [2] it was 7.83 upbm affinity estimate (log intensity, higher = more binding, comparable within an allelic series).
For the sequence CGTCGTTA, the binding signal with HOXB4 [1] was 10.9 upbm affinity estimate (log intensity, higher = more binding, comparable within an allelic series); in the test with HOXB4 [2] it was 11 upbm affinity estimate (log intensity, higher = more binding, comparable within an allelic series).
As for CCACAGGC, the binding signal was 7.72 upbm affinity estimate (log intensity, higher = more binding, comparable within an allelic series) with HOXB4 [1] and 7.85 upbm affinity estimate (log intensity, higher = more binding, comparable within an allelic series) with HOXB4 [2].
Regarding GGAGTAAA, the binding signal with HOXB4 [1] was 9.68 upbm affinity estimate (log intensity, higher = more binding, comparable within an allelic series); with HOXB4 [2], 9.73 upbm affinity estimate (log intensity, higher = more binding, comparable within an allelic series).
With AGGAGGAG, the binding signal in the test with HOXB4 [1] is 7.49 upbm affinity estimate (log intensity, higher = more binding, comparable within an allelic series); in the test with HOXB4 [2], 7.57 upbm affinity estimate (log intensity, higher = more binding, comparable within an allelic series).
For ATCTATAA, the binding signal with HOXB4 [1] is 11 upbm affinity estimate (log intensity, higher = more binding, comparable within an allelic series); in the test with HOXB4 [2], 11.1 upbm affinity estimate (log intensity, higher = more binding, comparable within an allelic series).
For the sequence ATAAAGTA, the binding signal in the test with HOXB4 [1] is 10.5 upbm affinity estimate (log intensity, higher = more binding, comparable within an allelic series); in the test with HOXB4 [2], 10.6 upbm affinity estimate (log intensity, higher = more binding, comparable within an allelic series).
For the sequence CTATTTGA, the binding signal with HOXB4 [1] was 9.99 upbm affinity estimate (log intensity, higher = more binding, comparable within an allelic series); with HOXB4 [2] it was 9.85 upbm affinity estimate (log intensity, higher = more binding, comparable within an allelic series).
As to AGCCCCCA, the binding signal was 7.49 upbm affinity estimate (log intensity, higher = more binding, comparable within an allelic series) with HOXB4 [1] and 7.6 upbm affinity estimate (log intensity, higher = more binding, comparable within an allelic series) in the test with HOXB4 [2].
Turning to AGAAATAA, the binding signal in the test with HOXB4 [1] was 10.1 upbm affinity estimate (log intensity, higher = more binding, comparable within an allelic series); with HOXB4 [2] it was 10.1 upbm affinity estimate (log intensity, higher = more binding, comparable within an allelic series).
Take CCTGATTA: the binding signal with HOXB4 [1] is 11.8 upbm affinity estimate (log intensity, higher = more binding, comparable within an allelic series); with HOXB4 [2], 12.4 upbm affinity estimate (log intensity, higher = more binding, comparable within an allelic series).
Turning to GAATGAAC, the binding signal was 8.91 upbm affinity estimate (log intensity, higher = more binding, comparable within an allelic series) with HOXB4 [1] and 8.78 upbm affinity estimate (log intensity, higher = more binding, comparable within an allelic series) with HOXB4 [2].
As to AATCAAGG, the binding signal with HOXB4 [1] was 10.3 upbm affinity estimate (log intensity, higher = more binding, comparable within an allelic series); with HOXB4 [2], 10.5 upbm affinity estimate (log intensity, higher = more binding, comparable within an allelic series).
Take ACTATATG: the binding signal in the test with HOXB4 [1] is 9.48 upbm affinity estimate (log intensity, higher = more binding, comparable within an allelic series); in the test with HOXB4 [2], 9.35 upbm affinity estimate (log intensity, higher = more binding, comparable within an allelic series).
Take AATTGGTA: the binding signal is 10.7 upbm affinity estimate (log intensity, higher = more binding, comparable within an allelic series) in the test with HOXB4 [1] and 11 upbm affinity estimate (log intensity, higher = more binding, comparable within an allelic series) with HOXB4 [2].
Consider GTTATAGA, for which the binding signal in the test with HOXB4 [1] is 9.85 upbm affinity estimate (log intensity, higher = more binding, comparable within an allelic series); in the test with HOXB4 [2] it was 9.7 upbm affinity estimate (log intensity, higher = more binding, comparable within an allelic series).
With CCGACGGA, the binding signal in the test with HOXB4 [1] is 7.67 upbm affinity estimate (log intensity, higher = more binding, comparable within an allelic series); in the test with HOXB4 [2] it was 7.56 upbm affinity estimate (log intensity, higher = more binding, comparable within an allelic series).
Regarding GATCGTTA, the binding signal with HOXB4 [1] is 12.3 upbm affinity estimate (log intensity, higher = more binding, comparable within an allelic series); with HOXB4 [2], 12.8 upbm affinity estimate (log intensity, higher = more binding, comparable within an allelic series).
For ATATGATG, the binding signal in the test with HOXB4 [1] was 10 upbm affinity estimate (log intensity, higher = more binding, comparable within an allelic series); with HOXB4 [2] it was 10.1 upbm affinity estimate (log intensity, higher = more binding, comparable within an allelic series).
As for GCGCGGGA, the binding signal with HOXB4 [1] was 7.68 upbm affinity estimate (log intensity, higher = more binding, comparable within an allelic series); with HOXB4 [2] it was 7.49 upbm affinity estimate (log intensity, higher = more binding, comparable within an allelic series); in the test with MSX2 [3] it was 9.54 upbm affinity estimate (log intensity, higher = more binding, comparable within an allelic series); with MSX2 [4], 9.49 upbm affinity estimate (log intensity, higher = more binding, comparable within an allelic series); with MSX2 [5], 9.51 upbm affinity estimate (log intensity, higher = more binding, comparable within an allelic series).
Turning to AAGCCAAT, the binding signal with HOXB4 [1] is 10.3 upbm affinity estimate (log intensity, higher = more binding, comparable within an allelic series); with HOXB4 [2], 10.6 upbm affinity estimate (log intensity, higher = more binding, comparable within an allelic series).
Turning to CGGTCACG, the binding signal in the test with HOXB4 [1] is 7.89 upbm affinity estimate (log intensity, higher = more binding, comparable within an allelic series); with HOXB4 [2] it was 7.75 upbm affinity estimate (log intensity, higher = more binding, comparable within an allelic series).
Consider GCGGCTGA, for which the binding signal with HOXB4 [1] is 7.8 upbm affinity estimate (log intensity, higher = more binding, comparable within an allelic series); with HOXB4 [2] it was 7.53 upbm affinity estimate (log intensity, higher = more binding, comparable within an allelic series).
On to ATCTCTTA, for which the binding signal with HOXB4 [1] was 9.96 upbm affinity estimate (log intensity, higher = more binding, comparable within an allelic series); with HOXB4 [2], 9.9 upbm affinity estimate (log intensity, higher = more binding, comparable within an allelic series).
